In all, about 330,000 compounds went through this assay and about 540 (0.16%) were called active.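 Rule for the calls: active = activation factor of the enzyme at least 2-fold when tested at 20 µM; inactive = the rest.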 The list comes from a sample in which actives are over-represented; it also holds similar structures and randomly drawn compounds.
The compounds below were run against Intestinal-type alkaline phosphatase (Homo sapiens) (UniProt P09923) (assay: human IAP activators, primary screen, biochemical, luminescence, uHTS (AID 2524)). Conditions: purified human IAP, CDP-Star luminescence, 30 min; at 10 µM; stronger effect = higher value; 1 = vehicle-only enzyme, 0 = enzyme-free background.
Sequence of Intestinal-type alkaline phosphatase (Homo sapiens) (P09923 whole entry, looked up): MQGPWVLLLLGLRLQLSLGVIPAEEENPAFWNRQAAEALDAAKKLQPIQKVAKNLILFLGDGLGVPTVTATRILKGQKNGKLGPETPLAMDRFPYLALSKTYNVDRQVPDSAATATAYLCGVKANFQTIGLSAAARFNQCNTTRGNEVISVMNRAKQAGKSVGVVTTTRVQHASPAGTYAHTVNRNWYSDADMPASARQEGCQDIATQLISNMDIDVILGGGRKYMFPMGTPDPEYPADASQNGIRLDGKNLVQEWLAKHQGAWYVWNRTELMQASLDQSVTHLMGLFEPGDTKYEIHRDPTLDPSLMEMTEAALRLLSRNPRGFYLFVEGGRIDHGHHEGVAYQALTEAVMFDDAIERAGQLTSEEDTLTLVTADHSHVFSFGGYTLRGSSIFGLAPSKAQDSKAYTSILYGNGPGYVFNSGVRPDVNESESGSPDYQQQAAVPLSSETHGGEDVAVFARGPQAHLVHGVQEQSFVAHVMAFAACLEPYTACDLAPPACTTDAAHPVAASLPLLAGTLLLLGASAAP
`C=CCOc1cccc(CNn2cn[nH]c2=S)c1` was tested, and the activation factor was 0.895 (inactive).
In the case of `COc1ccc(S(=O)(=O)N2CCN(CC(=O)NCC3(N4CCOCC4)CCCCC3)CC2)cc1`, the activation factor is reported as 0.925 (inactive).
With `Cc1ccc(S(=O)(=O)N/N=C(\c2ccccc2)C2CC2)cc1` the activation factor was 1.3 (inactive).
In the case of `CC(C)=CCN1CCN(Cc2cc3ccccc3[nH]2)CC1CCO` (stereo not given), the activation factor is reported as 1.13 (inactive).
`Cn1c(=O)c2c(nc(N/N=C/c3cccs3)n2Cc2ccc(Br)cc2)n(C)c1=O` was tested, and the activation factor was 2.42 (active).
`Cc1ccc(NC(=O)CN2C(=O)NC(C)(c3ccc(Cl)cc3)C2=O)c(Br)c1` (stereo not given) was tested, and the activation factor was 1 (inactive).
`Cc1ccc(OCCCCN2CCCCC2)c(Br)c1` was tested, and the activation factor was 1.08 (inactive).
For `CC(Oc1ccc(F)cc1F)C(=O)/C=C/N(C)C` (stereo not given), the activation factor was 1.1 (inactive).
For `Oc1ccc(-c2cccc(-c3ccc(O)cc3)c2)cc1`, the activation factor was 1.01 (inactive).
With `CCCOCC(O)CC(CC)C(=O)NNC(=S)Nc1ccccc1` (stereo not given) the activation factor was 2.11 (active).
`O=C(COc1ccc(Cl)cc1)NCCS(=O)(=O)N1CCN(c2ccc(F)cc2)CC1` was tested, and the activation factor was 0.818 (inactive).
`COc1cc(/C=N/NC(=O)c2cc(-c3ccccc3C)nc3ccccc23)cc(OC)c1O` was tested, and the activation factor was 0.992 (inactive).
With `CCOC(=O)c1ccc(NC(=O)c2nc[nH]c2C(=O)NCc2ccccc2)cc1` the activation factor was 1.59 (inactive).
In the case of `O=C(Nc1ccc(N2CCOCC2)cc1)c1cccc(S(=O)(=O)N2CCOCC2)c1`, the activation factor is reported as 1.08 (inactive).
`COc1ccc(C2CC(c3ccccc3)=NN2C(=O)CSc2nccc(=O)[nH]2)cc1` (stereo not given) was tested, and the activation factor was 0.925 (inactive).
For `COC(=O)Nc1sc2nc(C)cc(C)c2c1-n1cccc1`, the activation factor was 0.984 (inactive).
In the case of `Cc1ccc(NC(=O)c2nc[nH]c2C(=O)N[C@@H](CCCCNC(=O)OC(C)(C)C)C(=O)OC(C)(C)C)cc1`, the activation factor is reported as 1.3 (inactive).
In the case of `C=Cn1cc[n+](CC(=O)c2ccc(OC)c(OC)c2)c1`, the activation factor is reported as 0.894 (inactive).
For `CCc1c(C)nc(SCC(=O)NC2CCCC2)[nH]c1=O`, the activation factor was 1.03 (inactive).
`CC(NCC(=O)Nc1cc(Cl)cc(Cl)c1)c1ccccc1` (stereo not given) was tested, and the activation factor was 1.03 (inactive).
In the case of `NC(=O)COc1ccc(NC(=O)c2ccccc2-c2ccccc2)cc1`, the activation factor is reported as 2.12 (active).
With `CCCc1ccc(C(=O)COC(=O)CN2C(=O)NC3(CCCCC3C)C2=O)cc1` (stereo not given) the activation factor was 1.11 (inactive).
For `CN(C)c1nccc(NCc2ccccc2)c1C#N`, the activation factor was 1.01 (inactive).
With `COc1ccc(-n2nnc3c(=O)n(CC(=O)N4CCC(Cc5ccccc5)CC4)cnc32)cc1` the activation factor was 1.02 (inactive).
For `Cc1ccc(C)c(NC(=O)c2cc(-c3cc(C)cc(C)c3O)n[nH]2)c1`, the activation factor was 1.49 (inactive).
In the case of `CCOC(=O)CNC(=O)/C=C/c1c(Cl)cccc1Cl`, the activation factor is reported as 0.968 (inactive).
For `COc1cccc(NC(=O)CN2CCN(CC(=O)Nc3ccccc3Cl)CC2)c1`, the activation factor was 0.935 (inactive).
`CCCCCc1c(C)nc(N2CCN(Cc3ccc4c(c3)OCO4)CC2)[nH]c1=O` was tested, and the activation factor was 0.962 (inactive).
In the case of `N#Cc1ccccc1CN1C(=O)S/C(=C/c2cccn2-c2cccc(C(=O)O)c2)C1=O`, the activation factor is reported as 1.06 (inactive).
`O=C(CSc1nnnn1C1CCCC1)Nc1ccc2c(c1)OCCO2` was tested, and the activation factor was 0.96 (inactive).
In the case of `O=C(NNC(=S)Nc1ccccc1)c1cccc(S(=O)(=O)N2CCOCC2)c1`, the activation factor is reported as 2.01 (active).
For `CN(C)C(=O)c1cccn(Cc2cccc(C(F)(F)F)c2)c1=O`, the activation factor was 1.24 (inactive).
For `CC(=O)Oc1c(C(=O)c2nnc(C)o2)c(=O)n(Cc2ccccc2)c2ccccc12`, the activation factor was 1.07 (inactive).
With `CN(c1ccccc1)S(=O)(=O)c1cccc(NC(=O)Cc2ccc(Cl)cc2)c1` the activation factor was 1.01 (inactive).
With `CCOC(=O)C1=NNC2(c3ccc(Cl)cc3)C(=O)N(c3cc(C)cc(C)c3)C(=O)C12` (stereo not given) the activation factor was 1.06 (inactive).
For `Cc1ccc(S(=O)(=O)N2[C@@H](c3cccc(Cl)c3)C(C(=O)O)=CC[C@H]2c2ccc(Cl)c(Cl)c2)cc1`, the activation factor was 1.09 (inactive).
`CN(C)C(CNC(=O)c1cccc(C#N)c1)c1ccco1` (stereo not given) was tested, and the activation factor was 0.873 (inactive).
With `CCN(CC(=O)Nc1c(F)cccc1F)C(=O)C1CCC1` the activation factor was 1.05 (inactive).
`Cc1ccc(Cl)c(NC(=O)CN(C)CC(=O)Nc2ccc(F)c(F)c2F)c1Cl` was tested, and the activation factor was 1.68 (inactive).
For `CC(C)CCn1c(=O)c2c(nc3n2CCCN3Cc2ccccc2)n(C)c1=O`, the activation factor was 0.846 (inactive).
With `COC(C[C@@H](O)[C@H](C)[C@H](O)COCc1ccccc1)OC` the activation factor was 0.977 (inactive).
In the case of `COc1ccc(CC(=O)N2N=C(C)CC2(O)C(F)(F)F)cc1` (stereo not given), the activation factor is reported as 1.06 (inactive).
`CCC(=O)Nc1ccc(C(=O)NNC(=O)c2ccc(Cl)cc2)cc1` was tested, and the activation factor was 1.31 (inactive).
With `CC(=O)Nc1cccc(OCC(=O)/C=C2\N(C)c3ccccc3C2(C)C)c1` the activation factor was 0.862 (inactive).
`COc1cc(NS(=O)(=O)c2ccc(N/C=C(\C=O)c3nc4cc(Cl)ccc4o3)cc2)nc(OC)n1` was tested, and the activation factor was 1.26 (inactive).
`Cc1cc(C(=O)NC2CC(C)(C)Cc3c2cnn3-c2ccccc2)n[nH]1` (stereo not given) was tested, and the activation factor was 2.15 (active).
`COc1ccc(NS(=O)(=O)c2ccc(Oc3c(C#N)cccc3C#N)cc2)cc1` was tested, and the activation factor was 1.1 (inactive).
With `COc1ccc(C(=O)N(Cc2ccccc2)c2ccc(C)cc2)cc1S(=O)(=O)N1CCOCC1` the activation factor was 0.94 (inactive).
In the case of `O=[N+]([O-])c1ccc2nc(-c3ccccn3)[nH]c2c1`, the activation factor is reported as 1.4 (inactive).
With `CC(C)CC(N=C1NC(C)(C)Cc2ccccc21)C(=O)O` (stereo not given) the activation factor was 0.9 (inactive).
For `Cc1cn(C2C=CC(CO)O2)c(=O)[nH]c1=O` (stereo not given), the activation factor was 0.925 (inactive).
With `CCCCN(CCCC)CCNC(=O)CN1C(=O)COc2ccc(S(=O)(=O)N3CCOCC3)cc21` the activation factor was 0.976 (inactive).
For `CC(C)(C)OC(=O)NCCCCCNC(=O)c1[nH]cnc1C(=O)Nc1nccs1`, the activation factor was 2.41 (active).
`Cc1ccc(O)c(-c2cc(C(=O)Nc3c(C)n(C)n(-c4ccccc4)c3=O)[nH]n2)c1` was tested, and the activation factor was 1.84 (inactive).
For `Cc1cccc(CN2CCC(CNC(=O)Nc3ccc(F)c(Cl)c3)CC2)c1`, the activation factor was 1.31 (inactive).

Reference: PubChem BioAssay AID2524 (Sanford-Burnham Center for Chemical Genomics, 2010)
